{"source": "the supplement of paper PMC12282887", "test_system": "E. coli BW25113 micFp lux reporter", "experiment": "promoter activity interaction Z-score (Lux/OD deviation from empty-vector control); higher = stronger promoter induction by the compound", "experimental": "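E. coli BW25113 (wild type or ΔmarA/ΔsoxS/Δrob) carrying pTU175 luxCDABE promoter reporters was grown in LB in 384-well plates at 37°C with each of 94 compounds at 4 two-fold concentrations, in biological duplicates. Luminescence and OD600 were read every 30 min for 12 h and integrated as AUC over 8 h (0-8 h WT, 1-9 h mutants). Lux AUC was divided by OD AUC; the interaction score is the residual of a Huber robust fit of each promoter against the empty-vector control, then Z-transformed per promoter.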", "note": "± gives the standard deviation of the averaged measurements."}
{"smiles": "Cc1c(N)nc([C@H](CC(N)=O)NC[C@H](N)C(N)=O)nc1C(=O)N[C@H](C(=O)N[C@H](C)[C@@H](O)[C@H](C)C(=O)N[C@H](C(=O)NCCc1nc(-c2nc(C(=O)NCCC[S+](C)C)cs2)cs1)[C@@H](C)O)[C@@H](OC1OC(CO)C(O)C(O)C1OC1OC(CO)C(O)C(OC(N)=O)C1O)c1cnc[nH]1", "note": "(stereo partly drawn) [Bleomycin]", "values": [{"measurement": "promoter activity interaction Z-score", "setting": "0.038 µg/ml, genetic background: wild type", "result": "-0.542 ± 0.065"}, {"measurement": "promoter activity interaction Z-score", "setting": "0.038 µg/ml, genetic background: ΔmarA", "result": "-0.018 ± 0.18"}, {"measurement": "promoter activity interaction Z-score", "setting": "0.038 µg/ml, genetic background: Δrob", "result": "-0.0145 ± 0.17"}, {"measurement": "promoter activity interaction Z-score", "setting": "0.038 µg/ml, genetic background: ΔsoxS", "result": "-0.239 ± 0.3"}, {"measurement": "promoter activity interaction Z-score", "setting": "0.076 µg/ml, genetic background: wild type", "result": "-0.384 ± 0.099"}, {"measurement": "promoter activity interaction Z-score", "setting": "0.076 µg/ml, genetic background: ΔmarA", "result": "-0.0986 ± 0.079"}, {"measurement": "promoter activity interaction Z-score", "setting": "0.076 µg/ml, genetic background: Δrob", "result": "-0.0358 ± 0.11"}, {"measurement": "promoter activity interaction Z-score", "setting": "0.076 µg/ml, genetic background: ΔsoxS", "result": "-0.0314 ± 0.21"}, {"measurement": "promoter activity interaction Z-score", "setting": "0.15 µg/ml, genetic background: wild type", "result": "-0.758 ± 0.17"}, {"measurement": "promoter activity interaction Z-score", "setting": "0.15 µg/ml, genetic background: ΔmarA", "result": "0.0263 ± 0.051"}, {"measurement": "promoter activity interaction Z-score", "setting": "0.15 µg/ml, genetic background: Δrob", "result": "0.317 ± 0.023"}, {"measurement": "promoter activity interaction Z-score", "setting": "0.15 µg/ml, genetic background: ΔsoxS", "result": "-0.34 ± 0.014"}, {"measurement": "promoter activity interaction Z-score", "setting": "0.3 µg/ml, genetic background: wild type", "result": "-0.844 ± 0.18"}, {"measurement": "promoter activity interaction Z-score", "setting": "0.3 µg/ml, genetic background: ΔmarA", "result": -0.0349}, {"measurement": "promoter activity interaction Z-score", "setting": "0.3 µg/ml, genetic background: Δrob", "result": "-0.227 ± 0.59"}, {"measurement": "promoter activity interaction Z-score", "setting": "0.3 µg/ml, genetic background: ΔsoxS", "result": -1.55}]}
{"smiles": "CC(=O)N[C@H]1[C@@H](O[C@@H]2O[C@H](CC(O)[C@H]3O[C@@H](n4ccc(=O)[nH]c4=O)[C@H](O)[C@@H]3O)[C@H](O)[C@H](O)[C@H]2NC(=O)/C=C/CC(C)C)O[C@H](CO)[C@@H](N)[C@@H]1O", "note": "(stereo partly drawn) [Tunicamycin]", "values": [{"measurement": "promoter activity interaction Z-score", "setting": "2.6 µg/ml, genetic background: wild type", "result": "0.395 ± 0.012"}, {"measurement": "promoter activity interaction Z-score", "setting": "2.6 µg/ml, genetic background: ΔmarA", "result": "0.0327 ± 0.17"}, {"measurement": "promoter activity interaction Z-score", "setting": "2.6 µg/ml, genetic background: Δrob", "result": "0.0339 ± 0.11"}, {"measurement": "promoter activity interaction Z-score", "setting": "2.6 µg/ml, genetic background: ΔsoxS", "result": "0.164 ± 0.031"}, {"measurement": "promoter activity interaction Z-score", "setting": "5.3 µg/ml, genetic background: wild type", "result": "0.157 ± 0.33"}, {"measurement": "promoter activity interaction Z-score", "setting": "5.3 µg/ml, genetic background: ΔmarA", "result": "-0.0548 ± 0.095"}, {"measurement": "promoter activity interaction Z-score", "setting": "5.3 µg/ml, genetic background: Δrob", "result": "0.115 ± 0.13"}, {"measurement": "promoter activity interaction Z-score", "setting": "5.3 µg/ml, genetic background: ΔsoxS", "result": "-0.136 ± 0.086"}, {"measurement": "promoter activity interaction Z-score", "setting": "10.6 µg/ml, genetic background: wild type", "result": "-0.104 ± 0.25"}, {"measurement": "promoter activity interaction Z-score", "setting": "10.6 µg/ml, genetic background: ΔmarA", "result": "0.0656 ± 0.17"}, {"measurement": "promoter activity interaction Z-score", "setting": "10.6 µg/ml, genetic background: Δrob", "result": "0.0163 ± 0.13"}, {"measurement": "promoter activity interaction Z-score", "setting": "10.6 µg/ml, genetic background: ΔsoxS", "result": "-0.276 ± 0.12"}, {"measurement": "promoter activity interaction Z-score", "setting": "21.1 µg/ml, genetic background: wild type", "result": "-0.663 ± 0.012"}, {"measurement": "promoter activity interaction Z-score", "setting": "21.1 µg/ml, genetic background: ΔmarA", "result": "-0.0908 ± 0.024"}, {"measurement": "promoter activity interaction Z-score", "setting": "21.1 µg/ml, genetic background: Δrob", "result": "-0.359 ± 0.073"}, {"measurement": "promoter activity interaction Z-score", "setting": "21.1 µg/ml, genetic background: ΔsoxS", "result": "-0.569 ± 0.028"}]}
{"smiles": "NCCc1c[nH]c2ccc(O)cc12", "note": "[Serotonine]", "values": [{"measurement": "promoter activity interaction Z-score", "setting": "13.3 µg/ml, genetic background: wild type", "result": "-0.241 ± 0.065"}, {"measurement": "promoter activity interaction Z-score", "setting": "13.3 µg/ml, genetic background: ΔmarA", "result": "-0.0379 ± 0.032"}, {"measurement": "promoter activity interaction Z-score", "setting": "13.3 µg/ml, genetic background: Δrob", "result": "-0.00374 ± 0.19"}, {"measurement": "promoter activity interaction Z-score", "setting": "13.3 µg/ml, genetic background: ΔsoxS", "result": "-0.156 ± 0.27"}, {"measurement": "promoter activity interaction Z-score", "setting": "26.6 µg/ml, genetic background: wild type", "result": "0.00853 ± 0.19"}, {"measurement": "promoter activity interaction Z-score", "setting": "26.6 µg/ml, genetic background: ΔmarA", "result": "0.0453 ± 0.21"}, {"measurement": "promoter activity interaction Z-score", "setting": "26.6 µg/ml, genetic background: Δrob", "result": "0.0253 ± 0.12"}, {"measurement": "promoter activity interaction Z-score", "setting": "26.6 µg/ml, genetic background: ΔsoxS", "result": "-0.0552 ± 0.27"}, {"measurement": "promoter activity interaction Z-score", "setting": "53.2 µg/ml, genetic background: wild type", "result": "-0.712 ± 0.14"}, {"measurement": "promoter activity interaction Z-score", "setting": "53.2 µg/ml, genetic background: ΔmarA", "result": "0.105 ± 0.08"}, {"measurement": "promoter activity interaction Z-score", "setting": "53.2 µg/ml, genetic background: Δrob", "result": "-0.0954 ± 0.018"}, {"measurement": "promoter activity interaction Z-score", "setting": "53.2 µg/ml, genetic background: ΔsoxS", "result": "-0.396 ± 0.062"}, {"measurement": "promoter activity interaction Z-score", "setting": "106.3 µg/ml, genetic background: wild type", "result": "-0.289 ± 0.23"}, {"measurement": "promoter activity interaction Z-score", "setting": "106.3 µg/ml, genetic background: ΔmarA", "result": "0.0717 ± 0.036"}, {"measurement": "promoter activity interaction Z-score", "setting": "106.3 µg/ml, genetic background: Δrob", "result": "-0.13 ± 0.074"}, {"measurement": "promoter activity interaction Z-score", "setting": "106.3 µg/ml, genetic background: ΔsoxS", "result": "-0.339 ± 0.011"}]}
